# In the library only some 2.9% were active in any assay of this set; here they are far more common.
# NR1D1 modulator – modulates human Rev-erb alpha binding to DNA. activity, % at 10 µM. 370,000 tested, 0.79% active. P20393. Rev-erbα–FITC-DNA binding, fluorescence polarization, 90 min;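 active = activity above about 14%, limit read from the data; passing the limit was not always enough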;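 note: 0% = DMSO wells with 35 nM protein and 100% = DMSO wells with 750 nM protein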
# Target sequence (P20393 whole entry, looked up): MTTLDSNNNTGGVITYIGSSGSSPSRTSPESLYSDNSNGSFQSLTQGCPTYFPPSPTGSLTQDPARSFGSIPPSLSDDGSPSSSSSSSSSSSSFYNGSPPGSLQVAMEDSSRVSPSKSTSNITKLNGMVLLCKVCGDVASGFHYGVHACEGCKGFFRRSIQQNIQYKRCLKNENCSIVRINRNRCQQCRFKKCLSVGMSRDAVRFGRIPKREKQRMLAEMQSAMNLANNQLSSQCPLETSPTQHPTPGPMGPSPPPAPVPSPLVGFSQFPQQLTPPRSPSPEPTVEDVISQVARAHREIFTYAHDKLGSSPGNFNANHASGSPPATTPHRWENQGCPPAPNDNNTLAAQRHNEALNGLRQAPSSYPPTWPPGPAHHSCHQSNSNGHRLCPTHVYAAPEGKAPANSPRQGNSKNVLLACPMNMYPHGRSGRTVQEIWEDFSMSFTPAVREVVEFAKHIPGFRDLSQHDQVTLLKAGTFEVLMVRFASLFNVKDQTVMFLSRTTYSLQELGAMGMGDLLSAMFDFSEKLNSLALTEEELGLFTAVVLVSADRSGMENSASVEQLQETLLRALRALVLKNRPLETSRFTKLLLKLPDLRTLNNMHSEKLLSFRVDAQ
# SKN-1 inh – C. elegans SKN-1 inhibition; C. elegans VP596 Pgst-4::GFP/RFP ratio, acrylamide-induced, 24 h; 360,000 tested, 0.49% active; inhibition, % at 21.8 µM;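 active = interference check ratio from 0.5 to 1.5 plus GFP to RFP signal ratio inhibition reaching or exceeding a fixed threshold, cut at about 30% in these data, passing the limit was not always enough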
# PGE2 EP2 inh – EP2 receptor (human) inhibition. 260,000 tested, 0.52% active. inhibition, % at 25 µM. AID 1422. P43116. C6 glioma cells expressing human EP2, cAMP TR-FRET; cells stimulated with saturating PGE2;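 active = percent inhibition above 40 after rounding to a whole number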;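 note: rat C6 glioma host cells with rolipram phosphodiesterase inhibitor present; the protocol text gives 20 µM as final concentration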
# EP2 modulator – modulators of human EP2 prostaglandin E2 receptor. induction, % at 25 µM. P43116. EP2-expressing cells, cAMP HTRF FRET, PGE2 co-stimulation. 260,000 tested, 0.83% active;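 active = compounds whose cAMP rise, as percent of the full-agonist control response, exceeds 60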;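 note: rat C6 glioma line stably carrying human EP2 under a CMV promoter; the protocol text gives 20 µM as final concentration; 100% = response of wells given 1 µM PGE2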
# RAM inhibit – yeast RAM network inhibition. 190,000 tested, 1.8% active. S. cerevisiae dse1pr::URA3 reporter, 5-FOA growth OD615, 2 d; analog-sensitive cbk1-as2 kinase mutant strain. inhibition, % at 50 µM;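 active = inhibition above a set limit, 3 SD over mean compound inhibition, cut at about 8.4% in these data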;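 note: 0% = DMSO-only wells with no growth and 100% = 10 µM 1-NA-PP1 full growth; inhibition rescues growth on 5-FOA so higher OD means more RAM inhibition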
# PG9 binder – small molecules binding HIV-1 gp120 antibody PG9; TR-FRET gp120-PG9 antibody binding; inhibition, % at 6.7 µM; 360,000 tested, 0.43% active; AID 624416; in the data active = inhibition above about 8.5%
# PG9 binder conf – PG9 antibody binding, confirmed. TR-FRET PG9 antibody binding, biochemical. 1,500 tested, 90% active. inhibition, % at 6.7 µM. shares compounds with PG9 binder; in the data active = inhibition above about 9%
# PGV04 counter – binds control antibody PGV04 in PG9 binder counter-screen | shares compounds with PG9 binder | TR-FRET PGV04 antibody-gp120 binding, biochemical | inhibition, % at 6.7 µM | 1,500 tested, 95% active | AID 651604; in the data active = inhibition above about 9.5%
# PG9 bind DR – small molecules binding HIV-1 gp120 antibody PG9; shares compounds with PG9 binder; TR-FRET PG9 antibody-gp120 binding inhibition; IC50, µM; 95 tested, under 10 active; AID 651848; in the data active = IC50 below about 10 µM
# PGV04 DR counter – binds control antibody PGV04 in PG9 counter-screen; shares compounds with PG9 binder; TR-FRET binding to control antibody PGV04; IC50, µM; 95 tested, 20% active
# PG126 DR counter – binds control antibody PG126 in PG9 counter-screen; 95 tested, 20% active; IC50, µM; shares compounds with PG9 binder; TR-FRET binding to antibody PG126, counterscreen; AID 651939
# Rev-erbA confirm – confirmation of modulators of human Rev-erb alpha DNA binding. AID 1259319. activation, % at 25 µM. Rev-erb alpha FITC-DNA binding, fluorescence polarization, 90 min. 3,000 tested, 61% active. shares compounds with NR1D1 modulator;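 active = activation at or above a set limit, or at least 3 SD above the negative control mean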;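 note: 0% = 35 nM protein with DMSO and 100% = 750 nM protein high control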
# RORg counter – RORgamma DNA-binding activity, dose-response counter-screen; shares compounds with NR1D1 modulator; purified RORgamma protein-FITC-DNA binding, fluorescence polarization; 910 tested, 8% active; IC50, µM; AID 1259320;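 active = Compounds whose fitted half-maximal concentration for disrupting protein-DNA binding is below 10 micromolar; the record names Rev-erb in its text, so the target is in doubt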
# Starred values were filed as active, the others as inactive; i = inactive; / = no result given. Cut-off read from the data, not from the text of the source, unless noted: active = IC50 below about 9 µM; inactive = the rest.
SMILES,NR1D1 modulator,SKN-1 inh,PGE2 EP2 inh,EP2 modulator,RAM inhibit,PG9 binder,PG9 binder conf,PGV04 counter,Rev-erbA confirm,others
CN1CCN(c2cc(N3CCN(C(=O)c4ccco4)CC3)c3c4c(onc24)-c2ccccc2C3=O)CC1,/,57.6,/,/,/,/,/,/,/,
CCOc1cc(/C=C2\C=C(c3ccc(C)cc3)OC2=O)ccc1OCC#N,/,/,19.1,-12.2,/,/,/,/,/,
COC(=O)c1ccccc1NC(=O)CSc1nnc(-c2cc3ccccc3cc2O)o1,/,/,10.0,-18.4,/,/,/,/,/,
O=C(CCCn1c(=S)[nH]c2cc3c(cc2c1=O)OCO3)NCc1cccc(Cl)c1,48.4*,-2.5,/,/,/,17.4*,13.1*,22.6*,29.9*,RORg counter=>40
CCC(c1nnnn1Cc1ccccc1)N(Cc1ccco1)Cc1cc2cc(C)cc(C)c2[nH]c1=O (stereo not drawn),/,/,11.5,31.4,/,/,/,/,/,
Cc1nn(CC(=O)N2CCN(c3ccc(F)cc3)CC2)c(=O)c2cc3ccsc3n12,/,/,/,-16.3,/,/,/,/,/,
C=CCOc1ccccc1CN1CCc2c(nc(N3CCCC3)[nH]c2=O)C1,/,/,/,5.4,/,/,/,/,/,
COc1ccc(OCc2nnc(SCC(=O)Nc3nc(C)cs3)n2C)cc1,/,/,6.1,-16.6,/,/,/,/,/,
O=C(O)c1cnn(-c2nc(-c3ccc(Br)cc3)cs2)c1C(F)(F)F,3.0,1.8,/,/,/,9.6*,13.3*,22.9*,/,
COc1ccc(Cn2nnnc2C(c2cc3cccc(C)c3[nH]c2=O)N2CCOCC2)cc1 (stereo not drawn),-4.0,10.7,8.2,10.9,1.3,17.4*,15.7*,23.5*,/,
CCn1c(SCc2nc3ccccc3c(=O)[nH]2)nc2ccccc2c1=O,1.7,-18.2,17.2,-34.9,2.5,-0.9,/,/,/,
CCc1ccccc1NC(=O)COc1ccc2oc(-c3ccc(OC)cc3)cc(=O)c2c1,27.4*,11.6,13.9,23.1,3.9,17.8*,77.9*,47.6*,-0.1,PG9 bind DR=>67;PGV04 DR counter=3.7*;PG126 DR counter=3.63*
Cc1[nH]ncc1NS(=O)(=O)c1ccc2c(c1)NC(=O)CO2,/,/,2.1,-8.9,/,/,/,/,/,
COc1ccc(-c2c(Sc3ccccc3)c3cc(-c4ccc5c(c4)OCO5)ccc3n2C)cc1,19.9*,-5.1,/,/,/,36.8*,88.1*,57.2*,-34.1,PG9 bind DR=2.87*;PGV04 DR counter=2.14*;PG126 DR counter=2.05*
COc1ccc(-n2ncc3c(=O)n(CC(=O)N4CCc5ccccc54)cnc32)cc1,/,/,8.0,31.8,/,/,/,/,/,
Cc1cc(NC(=O)COc2ccc3oc4ccccc4c3c2)no1,35.9*,26.0,3.1,21.8,0.7,22.6*,22.7*,31.9*,25.8*,
COc1ccc(C(=O)NC(=S)Nc2ccc3[nH]c(=O)[nH]c3c2)c(OC)c1,100.8*,11.4,/,/,/,36.5*,53.5*,51.8*,54.6*,PG9 bind DR=i;PGV04 DR counter=6.27*;PG126 DR counter=6.84*;RORg counter=i
O=c1c2ccccc2nc2sc(Nc3ccc(F)cc3)nn12,100.2*,-0.9,/,/,/,12.4*,23.5*,24.1*,91.7*,RORg counter=>40
CCC1CCCCN1S(=O)(=O)c1ccc(C(=O)O)cc1 (stereo not drawn),/,/,3.3,54.9,/,/,/,/,/,
CCc1c(C)sc2nc(C)nc(SCC(=O)Nc3ccccc3C)c12,/,/,12.9,21.3,/,/,/,/,/,

# Screening results (PubChem BioAssay)
